HepG2 viability = qHTS for Inhibitors of TGF-b: Cytotox Counterscreen | HepG2 CAGA-GFP viability, ATP luminescence, 18 h | Potency, µM (doses to about 46.1 µM), for the others: top-dose activity change, negative = cytotoxicity, actives largely listed as cytotoxic | actives 0.76% (n = 410,000) | AID 588856, 2011
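CellTiter-Glo luminescence gave cytotoxicity after 18 hours at 37 degrees C. The cells were HepG2 CAGA-GFP in 1% FBS DMEM, stimulated with 500 pg/mL TGF-beta after compound addition. %Activity was normalised to no-cell wells (complete cell-killing) and DMSO (no toxicity), and curves were fitted and classified.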
Gal4-VP16 FLuc = VP16 counterscreen qHTS for inhibitors of ROR gamma transcriptional activity; Drosophila S2 Gal4-VP16 UAS-luciferase, luminescence, 20 h; Potency, µM (doses to about 53.6 µM), without a hit: at the top dose activity, negative = inhibition, actives largely listed as inhibitors; actives 3.5% (n = 310,000);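 further: Gal4-VP16 expression switched on by copper sulfate through the metallothionein promoter; on the % scale 0 is the no-effect control and ±100 the full control effect; nearly all actives have a fitted effect of over 50% in size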
ATXN2 expr inh = Primary qHTS for Inhibitors of ATXN expression. Potency, µM (doses to about 57 µM), inactives show top-dose activity change, negative = inhibition, hits mostly inhibitors. actives 0.72% (n = 360,000). AID 1745845, 2022. HEK-293 ATXN2-luciferase reporter, luminescence, 24 h; further: on the % scale 0 is the no-effect control and ±100 the full control effect; nearly all actives have a fitted effect of over 55% in size
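ATXN2-luciferase reporter cells (luciferase flanked by upstream and downstream ATXN2 gene portions) were treated 24 h at 37 °C with compounds at up to 57 uM. SteadyGlo luminescence gave expression; GF-AFC fluorescence gave viability.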
TGFb SMAD3 inh = qHTS for Inhibitors of TGF-b; HepG2 CAGA-GFP TGF-b/SMAD3 reporter, GFP fluorescence, 18 h; TGF-beta stimulated, 500 pg/mL final; Potency, µM (titrated, usually from 46.1 µM), without a hit: at the top dose activity, negative = inhibition, hits mostly inhibitors; actives 1.2% (n = 410,000); further: on the % scale 0 is the no-effect control and ±100 the full control effect; nearly all actives have a fitted effect of over 65% in size
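HEPG2 CAGA-GFP reporter cells (1000/well, DMEM with 1% FBS) received compounds, then recombinant TGF-beta at 500 pg/mL final for 18 hours at 37 degrees C. Per-cell GFP summed per well was normalised to unstimulated and stimulated DMSO controls before curve fitting.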
RORgamma inh = qHTS for inhibitors of ROR gamma transcriptional activity; actives 5.4% (n = 310,000); Nuclear receptor ROR-gamma (Mus musculus), P51450; Drosophila S2 Gal4-RORgamma UAS-luciferase reporter, 20 h; Potency, µM (titrated, usually from 53.6 µM), for the others: top-dose activity change, negative = inhibition, usual class: inhibitors; AID 2551, 2010; further: on the % scale 0 is the no-effect control and ±100 the full control effect; nearly all actives have a fitted effect of over 60% in size
Target sequence (P51450 whole entry, looked up, the tested form may be a part): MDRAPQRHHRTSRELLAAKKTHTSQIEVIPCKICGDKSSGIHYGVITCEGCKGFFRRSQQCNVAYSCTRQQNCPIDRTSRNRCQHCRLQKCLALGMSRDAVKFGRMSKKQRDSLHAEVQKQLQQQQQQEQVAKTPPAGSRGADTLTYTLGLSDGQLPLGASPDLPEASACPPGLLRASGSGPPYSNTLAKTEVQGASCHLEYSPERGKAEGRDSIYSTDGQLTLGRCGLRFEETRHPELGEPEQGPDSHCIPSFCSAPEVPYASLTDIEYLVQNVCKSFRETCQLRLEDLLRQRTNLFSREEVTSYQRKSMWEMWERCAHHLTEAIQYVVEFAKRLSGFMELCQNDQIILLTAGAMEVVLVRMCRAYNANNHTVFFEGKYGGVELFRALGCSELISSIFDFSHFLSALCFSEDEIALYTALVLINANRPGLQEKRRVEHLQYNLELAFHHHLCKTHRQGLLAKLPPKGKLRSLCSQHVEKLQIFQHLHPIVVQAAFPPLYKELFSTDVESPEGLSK
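Stable Schneider cell line, Gal4 DNA-binding domain fused to ROR gamma, UAS-luciferase. Cmpd 1 hr RT → CuSO4 700 uM final → 20 hr RT → luciferase reagent 10 min → luminescence.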
S2 tox = Viability Counterscreen for Primary qHTS for Inhibitors of ATXN expression; S2 cells (HEK-293 line with an ATXN2-luciferase reporter) viability, CellTiter-Fluor protease fluorescence, 24 h; Potency, µM (doses to about 56.7 µM), hits mostly cytotoxic; actives 0.49% (n = 400,000); further: nearly all actives have a fitted effect of over 40% in size
The depositor's hits bear a star; i = inactive; ? = inconclusive; · = no result shown. An excerpt weighted towards active compounds, which were near 6.3% of everything screened. The call rests on the fitted dose curve; in most records, active means well fitted curve in the direction sought with a large enough effect; inconclusive means small, poorly fitted or top-dose-only effect, or another doubt; inactive means no such curve, though single readings can be large; an effect the other way counts as inactive or inconclusive. Potency means the concentration at half of the fitted maximal effect.

SMILES	HepG2 viability	Gal4-VP16 FLuc	ATXN2 expr inh	TGFb SMAD3 inh	RORgamma inh	S2 tox
COc1ccc(NC(=O)CSc2oc(-c3cccs3)nc2S(=O)(=O)c2ccc(Br)cc2)c(OC)c1	4%	·	5%	2%	·	?
Cc1ccc(-c2csc(-c3nc(-c4ccc(Br)s4)cs3)n2)cc1	6%	·	-4%	3%	·	i
COc1ccc(NC(=O)Nc2nc(C(N)Cc3ccc(C(F)(F)F)cc3)cs2)cc1 (configuration not stated)	10µM*	·	?	11µM*	·	i
COc1ccc(OC)c(/C=N/NC(=S)NCCc2ccccc2)c1	7%	11µM*	-11%	0%	40µM*	i
COc1ccc(NC(=O)C2CCN(S(=O)(=O)c3ccc(N4CCCC4=O)cc3)CC2)c(OC)c1	-3%	?	-1%	0%	?	i
Cc1cccc(-n2ncc(C(=O)N3CCN(C4CCCCC4)CC3)c2C2CCN(C(=O)OC(C)(C)C)CC2)c1	-18%	·	·	8.9µM*	·	·
CC(=O)/C(=N\Nc1ccc(Cl)cc1Cl)Sc1nnc(-c2ccccc2)n1-c1ccccc1	-2%	-25%	4%	17%	-26%	?
COc1ccc(NC2CCCN(C(=O)CSc3ccncc3)C2)cc1 (configuration not stated)	-14%	·	-3%	-17%	·	i
C=C1C(=O)C=C2CN(C(=O)c3ccccc3)[C@@](Cc3ccc(OC)cc3)(C(=O)OC)[C@@H]12	·	0.71µM*	·	·	4µM*	·
CCOC(=O)c1ccc(NC(=O)CSc2nnc(NC(=O)c3ccc(S(=O)(=O)N4CCOCC4)cc3)s2)cc1	-8%	0%	4%	-10%	-1%	i
OCc1nc2ccccc2n1Cc1ccc(Cl)cc1	16%	4%	-19%	-14%	24%	i
COc1cc(C)ccc1OCCSc1nc2ccc(NC(=O)c3ccccc3F)cc2s1	0%	·	5%	6%	·	i
Cc1ccc2nsnc2c1S(=O)(=O)Nc1cccc2nsnc12	7%	-1%	1%	-2%	?	?
S=c1[nH]nc(-c2ccccn2)n1/N=C/c1cccc2ccccc12	-9%	?	-19%	11%	2.2µM*	i
CC1=C(C(=O)OC(C)C)C(c2cccs2)NC(=O)N1 (configuration not stated)	-2%	-14%	1%	-2%	8%	i
Cc1cc(S(=O)(=O)NCc2ccccc2)ccc1OCC(=O)NCc1ccccn1	12%	-19%	-2%	24%	14%	i
COC(=O)[C@@H]1CCCN1Cc1ccc2c(c1)CN(Cc1ccccc1F)CCO2	·	·	·	·	·	i
COc1cc(/C=C2\SC(c3ccc(C)cc3)=NC2=O)ccc1O	-26%	10µM*	?	0%	14µM*	i
COc1ccc(C(=O)CC(=O)C(=O)Nc2ccccc2C(F)(F)F)cc1	-17%	7.1µM*	·	-11%	6.3µM*	i
Cc1cc(Nc2cccc(Cl)c2Cl)n2ncnc2n1	-8%	?	-12%	2%	13µM*	i
Cc1c(CCCN)c2ccccc2n1Cc1ccccc1	16µM*	-9%	?	?	-29%	?
Cc1ccc(NC2=NC(=S)N(CC#N)C23CCCCC3)cc1	-27%	-20%	·	-3%	18µM*	i
O=C(C[n+]1ccc2ccccc2c1)c1ccc(O)c(O)c1	-26%	·	·	3%	·	·
CCCNC(=O)C1(C)CCN(Cc2ccc(C(=O)OCC)cc2)C1 (configuration not stated)	-15%	·	-2%	6%	·	i
COc1ccc(OCc2cccc(C(=O)Nc3cc(C)on3)c2)cc1	-12%	?	2.2µM*	?	63%	i

High-throughput results (PubChem)
